Results taken from PubChem BioAssay.
The source made the active and inactive calls.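 The calls were made as follows, unless noted: active = inhibition above 20% together with a positive visual image hit; inconclusive = visual image hit but inhibition not above 20%; inactive = no visual image hit.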

Experiments:
[1] = inhibitors of TNFa-induced NFkB p65 translocation, primary screen, imaging, HUVEC, MLSMR starter and 10KST1 sets (AID 438); settings: HUVEC TNFa-induced p65 nuclear translocation; cell count: measured here: nuclei count (cytotoxicity indicator), at 2.08 µM; inhibition: at 2 µM, stronger effect = higher value, 0% TNFa-plus-vehicle, 100% no-TNFa wells;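 also: compound added about 3h40 before a 20 min TNFalpha stimulation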;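 as to inhibition: signal is the nuclear over cytoplasmic p65 intensity ratio per well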
[2] = inhibitors of mutant huntingtin aggregation, primary screen, imaging, exon1htt(103Q)mCFP cells, high-content imaging (AID 483;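 active = visual image review flags a hit and inhibition of aggregation exceeds 20%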;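 also: compound exposure lasted 3 days before fixation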;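 as to nuclei count: percent of the per-plate median nuclei count of sample wells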); settings: exon1htt(103Q)mCFP cell line, aggregate imaging, at 2 µM; inhibition of aggregation: stronger effect = higher value; nuclei count: measured here: cell count, toxicity
[3] = inhibitors of E-selectin induction by TNFa, primary screen, imaging, HUVEC, immunofluorescence, MLSMR starter and 10KST1 sets (AID 487;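 active = visually confirmed hit in the image check and inhibition above 20%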;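 as to inhibition: signal is fraction of cell area covered by stained E-selectin grains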;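 as to nuclei count: 100% = median nuclei count of all wells on the same plate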); settings: HUVEC TNFalpha-induced E-selectin immunofluorescence imaging, at 2 µM; inhibition: stronger effect = higher value; nuclei count: measured here: cell number, toxicity
[4] = target: Voltage-gated potassium channel subunit beta-2 (Rattus norvegicus) (UniProt P62483); assay: KvBeta enzyme negative modulators, primary screen, biochemical, NADPH fluorescence (AID 622;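 active = fluorescence slope higher than the sample average by over 3 SD, cut at about -0.22 in these data, passing the limit was not always enough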;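 also: slope of raw intensity against log time taken from 70 to 1610 s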); settings: recombinant KvBeta, 4-cyanobenzaldehyde reduction, at 10 µM, stronger effect = higher value
Voltage-gated potassium channel subunit beta-2 (Rattus norvegicus), sequence (P62483 whole entry, looked up): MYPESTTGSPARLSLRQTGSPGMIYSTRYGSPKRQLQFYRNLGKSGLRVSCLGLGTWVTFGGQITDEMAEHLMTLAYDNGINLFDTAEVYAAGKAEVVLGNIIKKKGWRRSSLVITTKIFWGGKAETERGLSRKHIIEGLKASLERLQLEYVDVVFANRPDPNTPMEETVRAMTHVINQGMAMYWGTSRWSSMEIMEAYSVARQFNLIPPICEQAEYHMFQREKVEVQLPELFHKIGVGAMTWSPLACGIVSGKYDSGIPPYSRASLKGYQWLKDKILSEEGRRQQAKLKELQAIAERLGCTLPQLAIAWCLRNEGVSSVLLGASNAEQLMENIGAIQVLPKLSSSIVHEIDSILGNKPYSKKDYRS

[5] = target: Voltage-gated potassium channel subunit beta-2 (Rattus norvegicus) (UniProt P62483); assay: KvBeta positive modulators, primary screen, biochemical, NADPH fluorescence (AID 623;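 active = NADPH fluorescence slope more negative than the mean of all samples by about 3 SD, 99.7% confidence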;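 also: fluorescence intensity change per second fitted from 20 to 320 s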); settings: Recombinant KvBeta, NADPH fluorescence decrease slope, 10 min; at 10 µM; stronger effect = lower value
[6] = target: Alpha-2C adrenergic receptor (Homo sapiens) (UniProt P18825); assay: modulators of alpha2C/GIRK thallium flux, primary screen, cell-based, HEK293 alpha2C/GIRK1/2 (AID 624;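 active = fluorescence slope after compound addition differing from the mean of all screened samples at 99.7% confidence, in either direction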;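 also: slope of fluorescence ratio to pre-addition baseline per second over 15 to 24 s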); settings: thallium flux BTC fluorescence, at 10 µM, actives lie on both sides
Alpha-2C adrenergic receptor (Homo sapiens), sequence (P18825 whole entry, looked up): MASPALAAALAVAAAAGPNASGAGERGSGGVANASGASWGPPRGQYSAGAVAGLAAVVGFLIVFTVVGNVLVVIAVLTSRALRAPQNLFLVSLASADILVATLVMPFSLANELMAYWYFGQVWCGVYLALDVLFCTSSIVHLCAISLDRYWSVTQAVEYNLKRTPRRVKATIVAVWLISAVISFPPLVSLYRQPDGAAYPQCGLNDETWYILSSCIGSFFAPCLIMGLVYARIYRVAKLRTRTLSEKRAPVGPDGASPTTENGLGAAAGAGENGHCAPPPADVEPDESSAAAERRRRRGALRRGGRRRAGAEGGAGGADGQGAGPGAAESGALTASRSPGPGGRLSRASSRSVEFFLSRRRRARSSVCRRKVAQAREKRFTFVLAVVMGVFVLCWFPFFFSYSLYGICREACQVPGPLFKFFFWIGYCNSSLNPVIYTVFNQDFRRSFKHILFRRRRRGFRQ

[7] = inhibitors of Sendai virus-induced IRF3 signaling, primary screen, TLR/RLR signaling modifier project, cell-based, Sendai virus stimulus, luciferase, 10K MLSCN set (AID 602276;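 active = inhibition at or above 50% at 10 µM; inactive = inhibition below 50%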;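 also: firefly luciferase from ISG56 promoter only with Renilla not read in this screen; 0% = Sendai virus plus DMSO and 100% = medium plus DMSO without virus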); settings: HEK293 RL24 IRF3 luciferase reporter, at 10 µM, stronger effect = higher value
[8] = inhibitors of poly I:C-induced TLR3 signaling, primary screen, cell-based, poly I:C stimulus, luciferase, 10K MLSCN set (AID 602277;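 active = inhibition of the reporter signal at or above 50%; inactive = inhibition below 50%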); settings: HEK293-TLR3 RL24 IRF3 luciferase reporter, at 10 µM, stronger effect = higher value

SMILES | cell count [1] | inhibition [1] | inhibition of aggregation [2] | nuclei count [2] [%] | inhibition [3] | nuclei count [3] [%] | fluorescence slope [4] | NADPH fluorescence slope [5] | slope [6] | inhibition [7] | inhibition [8]
CCc1cc2c(CN3CCN(CCO)CC3)cc(=O)oc2cc1O | 396 | 1.3% (inactive) | -12.5% (inactive) | 102 | -34.5% (inactive) | 60.8 | -0.0121 (active) | 1.7e-06 (inactive) | 0.00408 (inactive) | 17.8% (inactive) | 27% (inactive)
Cc1ccc(N=Cc2ccc(O)cc2O)cc1F | 334 | -13.8% (inactive) | 0.1% (inactive) | 113 | -98.5% (inactive) | 107 | -0.395 (inactive) | -0.000134 (inactive) | 0.00518 (inactive) | 13% (inactive) | 23.4% (inactive)
Cc1c(C(=O)NCc2ccccc2)oc2c1C(=O)CCC2 | 530 | -18.8% (inactive) | -28.3% (inactive) | 101 | -70% (inactive) | 121 | -0.372 (inactive) | -6.4e-05 (inactive) | 0.00395 (inactive) | -4.65% (inactive) | -7.05% (inactive)
NC(=O)c1sc2nc3c(c(-c4ccco4)c2c1N)CCC3 | 365 | 5.8% (inactive) | 1.6% (inactive) | 87.8 | -32.2% (inactive) | 121 | -0.366 (inactive) | -6.5e-05 (inactive) | 0.00352 (inactive) | 16.4% (inactive) | -2.19% (inactive)
O=c1cc(CSc2ccccn2)c2ccccc2[nH]1 | 446 | 1.4% (inactive) | 9.1% (inactive) | 74.9 | -59.6% (inactive) | 128 | -0.578 (inactive) | -3e-05 (inactive) | 0.00572 (inactive) | 10.1% (inactive) | 18.8% (inactive)
CCOc1ccc(NC(=O)C2CC(=O)N(C(C)C)C2)cc1 (stereo not drawn) | 346 | -0.5% (inactive) | 11.8% (inactive) | 91.8 | -32.2% (inactive) | 96.8 | -0.623 (inactive) | 4.4e-05 (inactive) | 0.00445 (inactive) | 11% (inactive) | 12.4% (inactive)
Cc1ccc(-c2oc3ccccc3c(=O)c2O)cc1 | 559 | -12% (inactive) | -15.8% (inactive) | 15.8 | 2.6% (inactive) | 105 | -0.0172 (active) | -2.7e-06 (inactive) | 0.00718 (inactive) | -10.6% (inactive) | -26.8% (inactive)
CS(=O)(=O)c1ccc2nc(NC(=O)c3cccs3)sc2c1 | 351 | -2.9% (inactive) | 4.4% (inactive) | 105 | 3.9% (inactive) | 104 | -0.487 (inactive) | -5.8e-05 (inactive) | 0.00673 (inactive) | -10.7% (inactive) | -21.1% (inactive)
CCn1c(C)nc2cc(C(=O)OCCC(F)(F)F)ccc21 | 531 | -9% (inactive) | -1.8% (inactive) | 106 | 6.2% (inactive) | 92.5 | -0.263 (inactive) | -2.2e-05 (inactive) | 0.00759 (inactive) | -16.4% (inactive) | -104% (inactive)
Cc1nc(N)[nH]c(=O)c1CCC(=O)OCC(C)C | 587 | -22.7% (inactive) | 5.9% (inactive) | 80 | -61.2% (inactive) | 97 | -0.507 (inactive) | -4.8e-06 (inactive) | 0.00627 (inactive) | 6.72% (inactive) | 32.1% (inactive)
CC1=C(C)CC2C(=O)N(c3cccc4ccccc34)C(=O)C2C1 (stereo not drawn) | 705 | -2.3% (inactive) | 1.2% (inactive) | 106 | -28.7% (inactive) | 106 | -0.569 (inactive) | -2.7e-05 (inactive) | 0.00739 (inactive) | 0.65% (inactive) | 28.7% (inactive)
CCOc1ccc2[nH]c(=O)c(C(c3nnnn3CC3CCCO3)N3CCc4ccccc4C3)cc2c1 (stereo not drawn) | 702 | 12.9% (inactive) | 3.6% (inactive) | 69 | -1.8% (inactive) | 119 | -0.598 (inactive) | -8.5e-06 (inactive) | 0.00562 (inactive) | 20.7% (inactive) | 31.2% (inactive)
COc1ccc(CCNC(=O)c2ccncc2)cc1OC | 162 | -18.8% (inactive) | 10.4% (inactive) | 95.7 | 11.2% (inactive) | 90 | -0.499 (inactive) | -4.1e-05 (inactive) | 0.00561 (inactive) | 17.7% (inactive) | 19.9% (inactive)
COC(=O)C1=C(C)NC2=C(C(=O)CCC2)C1c1coc2ccccc2c1=O (stereo not drawn) | 322 | -2.1% (inactive) | 14.4% (inactive) | 98.3 | -47.5% (inactive) | 111 | -0.244 (inactive) | 7.1e-06 (inactive) | 0.00668 (inactive) | 16.4% (inactive) | 48.4% (inactive)
CC(C)c1nccn1S(=O)(=O)c1cc(Cl)ccc1Cl | 582 | -11.9% (inactive) | 6.2% (inactive) | 110 | 20.8% (inactive) | 122 | -0.422 (inactive) | -4.2e-05 (inactive) | 0.0045 (inactive) | 8.92% (inactive) | 31% (inactive)
COCCn1nnnc1C(C(C)C)N1CCN(C(=O)c2ccco2)CC1 (stereo not drawn) | 314 | 1.6% (inactive) | 10% (inactive) | 85.2 | -23.9% (inactive) | 121 | -0.511 (inactive) | 4.3e-05 (inactive) | 0.00753 (inactive) | -9.3% (inactive) | -17.2% (inactive)
O=C(CCCC(=O)OCC(=O)NC1CCCC1)Nc1ccccn1 | 463 | 2.6% (inactive) | 1.1% (inactive) | 113 | -130% (inactive) | 179 | -0.6 (inactive) | -4.5e-05 (inactive) | 0.00354 (inactive) | 14% (inactive) | 17.5% (inactive)
O=C(NCC(c1cccnc1)N1CCOCC1)c1ccco1 (stereo not drawn) | 453 | 2.4% (inactive) | -3.5% (inactive) | 100 | -42.3% (inactive) | 129 | -0.336 (inactive) | 3.2e-06 (inactive) | 0.00285 (inactive) | 15.9% (inactive) | 31% (inactive)
COc1ccc(NC(=O)N(C2CCCCC2)C2CCN(C(C)C)CC2)c(OC)c1 | 676 | -7.8% (inactive) | -12.8% (inactive) | 79.5 | -10.8% (inactive) | 109 | -0.518 (inactive) | 9.2e-06 (inactive) | 0.0051 (inactive) | 2.2% (inactive) | 15.1% (inactive)
CCSc1nnc(NC(=O)c2ccccn2)s1 | 351 | 2.9% (inactive) | 13.2% (inactive) | 85.6 | 21.4% (inactive) | 102 | -0.583 (inactive) | 3.3e-06 (inactive) | 0.00493 (inactive) | 4.15% (inactive) | 15.7% (inactive)
CC(C)Oc1ccc(N2CC(C(=O)Nc3ccccc3F)CC2=O)cc1 (stereo not drawn) | 804 | 3.6% (inactive) | -2% (inactive) | 103 | -110% (inactive) | 128 | -0.438 (inactive) | 6.3e-06 (inactive) | 0.00384 (inactive) | 4.3% (inactive) | 37.6% (inactive)
COc1ccccc1OCC(=O)N1CCNC1=O | 652 | 2.2% (inactive) | -1.9% (inactive) | 101 | -78.6% (inactive) | 104 | -0.548 (inactive) | -4.2e-06 (inactive) | 0.00602 (inactive) | 0.107% (inactive) | 20.1% (inactive)
COC(=O)CSc1nc2ncc(Cl)cc2[nH]1 | 542 | 8.6% (inactive) | -23.3% (inactive) | 106 | -49.2% (inactive) | 106 | -0.462 (inactive) | -6.4e-05 (inactive) | 0.00642 (inactive) | 15.8% (inactive) | 25.3% (inactive)
COC(=O)c1ccc(CSc2nc3c(cnn3-c3ccc(F)cc3)c(=O)[nH]2)o1 | 653 | -12.7% (inactive) | -1.4% (inactive) | 106 | -44.8% (inactive) | 113 | -0.545 (inactive) | 5.2e-05 (inactive) | 0.00536 (inactive) | -5.97% (inactive) | 18.8% (inactive)
COC(=O)c1sc(N2C(=O)C(O)=C(C(=O)c3ccc(C)o3)C2c2ccc(F)cc2)nc1C (stereo not drawn) | 325 | 3% (inactive) | 10.4% (inactive) | 96.6 | 35.1% (inactive) | 109 | -0.419 (inactive) | -5.6e-05 (inactive) | 0.0054 (inactive) | 18.3% (inactive) | 4.43% (inactive)
c1cc(-c2nc3ccccc3o2)nc(-c2nc3ccccc3o2)c1 | 426 | 17% (inactive) | -10.7% (inactive) | 82.8 | 9.6% (inactive) | 113 | -0.39 (inactive) | -5.8e-05 (inactive) | 0.00362 (inactive) | 16.6% (inactive) | 30.1% (inactive)
CCc1nn2c(N3CCOCC3)cc(C)nc2c1-c1ccc(F)cc1 | 716 | -9.7% (inactive) | -24.7% (inactive) | 101 | -46.2% (inactive) | 114 | -0.465 (inactive) | -0.000126 (inactive) | 0.0049 (inactive) | 10.6% (inactive) | 18.4% (inactive)
Cc1ccc2nc(NCCCN3CCOCC3)c(C=NCCCN3CCOCC3)c(=O)n2c1 | 619 | -9.6% (inactive) | -38.5% (inactive) | 10.5 | -49.1% (inactive) | 141 | -0.435 (inactive) | -5.9e-05 (inactive) | 0.00509 (inactive) | 14.7% (inactive) | 33.3% (inactive)
